Common to all, as to assay: DAPPL (digital affinity profiling via proximity ligation, sequencing); 10 mM Tris-HCl pH 7.5, 50 mM NaCl, 1 mM DTT, 4% glycerol, room temperature, 30 min; GST-TFs on glutathione beads, 16-mer random dsDNA library, 0.1% formaldehyde crosslink after washing; high values mean tight binding
Holding throughout (settings): protein: recombinant; tags: N-terminal GST; dsDNA, one strand shown

The target in experiment [1] is T1, ELK4 (Homo sapiens, UniProt P28324-2 1-405).
T1 sequence: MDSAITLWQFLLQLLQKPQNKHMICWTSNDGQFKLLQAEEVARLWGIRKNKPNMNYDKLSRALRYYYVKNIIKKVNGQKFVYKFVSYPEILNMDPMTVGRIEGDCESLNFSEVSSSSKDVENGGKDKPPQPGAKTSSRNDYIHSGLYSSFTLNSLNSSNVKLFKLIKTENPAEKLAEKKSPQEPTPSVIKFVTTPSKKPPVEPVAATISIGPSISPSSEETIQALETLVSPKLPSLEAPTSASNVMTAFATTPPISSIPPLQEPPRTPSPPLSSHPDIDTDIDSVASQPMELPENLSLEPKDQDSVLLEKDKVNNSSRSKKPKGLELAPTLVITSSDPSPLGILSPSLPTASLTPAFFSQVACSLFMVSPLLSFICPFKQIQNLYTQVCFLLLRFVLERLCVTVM
Summed up: (§1)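 A tag-only sample was pooled with DNA-barcoded human transcription factors that had been expressed in yeast as GST fusions and captured on glutathione beads. The pools were incubated for 30 min at room temperature with 200 nmole of a random double-stranded 16-mer DNA library in Tris/NaCl/DTT/glycerol buffer, then washed, crosslinked with 0.1% formaldehyde, proximity-ligated (BsaI/T4 ligase, 1 h, 37 °C), PCR-amplified and sequenced on an Illumina NextSeq500. Binding signal is each hexamer's read frequency for a factor divided by its frequency for the tag-only sample.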

The target of experiment [2] is T2, SPDEF (Homo sapiens, UniProt O95238 1-335).
T2 sequence: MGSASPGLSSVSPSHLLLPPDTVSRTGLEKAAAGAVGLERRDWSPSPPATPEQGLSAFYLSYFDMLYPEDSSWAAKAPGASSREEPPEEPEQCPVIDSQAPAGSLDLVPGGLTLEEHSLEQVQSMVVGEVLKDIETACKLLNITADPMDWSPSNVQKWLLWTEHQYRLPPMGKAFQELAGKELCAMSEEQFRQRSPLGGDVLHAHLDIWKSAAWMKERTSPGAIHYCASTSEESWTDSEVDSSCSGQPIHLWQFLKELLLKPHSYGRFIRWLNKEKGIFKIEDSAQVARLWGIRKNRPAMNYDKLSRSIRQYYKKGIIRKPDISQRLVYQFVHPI
Summed up:
as §1

Experiment [3] addresses T3, ELF3 (Homo sapiens, UniProt P78545 1-371).
T3 sequence: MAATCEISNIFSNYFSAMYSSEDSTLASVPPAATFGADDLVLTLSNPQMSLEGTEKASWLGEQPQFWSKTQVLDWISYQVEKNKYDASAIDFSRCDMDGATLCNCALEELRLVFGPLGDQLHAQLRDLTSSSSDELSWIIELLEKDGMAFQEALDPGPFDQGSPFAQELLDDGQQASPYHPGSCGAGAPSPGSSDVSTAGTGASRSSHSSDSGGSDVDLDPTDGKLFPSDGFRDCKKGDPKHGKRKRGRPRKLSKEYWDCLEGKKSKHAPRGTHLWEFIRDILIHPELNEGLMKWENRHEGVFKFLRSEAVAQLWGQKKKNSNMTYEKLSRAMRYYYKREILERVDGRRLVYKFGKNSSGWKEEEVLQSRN
In short, it runs like this: as §1

In experiment [4] the target is T4, ETV7 (Homo sapiens, UniProt Q9Y603 1-341).
T4 sequence: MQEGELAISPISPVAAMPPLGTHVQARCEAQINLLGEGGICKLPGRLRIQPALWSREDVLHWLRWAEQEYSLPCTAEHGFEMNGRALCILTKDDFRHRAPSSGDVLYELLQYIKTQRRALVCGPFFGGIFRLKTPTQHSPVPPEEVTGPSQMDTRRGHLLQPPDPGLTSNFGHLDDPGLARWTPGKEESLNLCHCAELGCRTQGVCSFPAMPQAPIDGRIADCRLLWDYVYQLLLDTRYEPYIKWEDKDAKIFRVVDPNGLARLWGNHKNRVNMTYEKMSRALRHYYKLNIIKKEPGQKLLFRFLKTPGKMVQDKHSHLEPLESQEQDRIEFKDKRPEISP
In short, it runs like this: as §1

Experiment [5] deals with T5, ETV2 (Homo sapiens, UniProt O00321 1-342).
T5 sequence: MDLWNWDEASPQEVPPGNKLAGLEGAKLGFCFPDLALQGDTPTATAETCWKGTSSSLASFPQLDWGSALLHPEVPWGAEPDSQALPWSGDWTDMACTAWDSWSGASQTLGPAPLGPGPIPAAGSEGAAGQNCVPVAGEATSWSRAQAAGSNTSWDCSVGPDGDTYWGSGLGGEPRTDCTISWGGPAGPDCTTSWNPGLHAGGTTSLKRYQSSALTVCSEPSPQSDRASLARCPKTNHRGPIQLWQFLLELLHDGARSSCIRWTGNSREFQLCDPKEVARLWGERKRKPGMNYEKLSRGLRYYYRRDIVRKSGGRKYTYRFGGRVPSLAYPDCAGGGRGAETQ
In short, it runs like this: as §1

Experiment [6] concerns the target CRX (Homo sapiens, UniProt O43186 1-299). Summed up:
as §1

Chain of CRX (O43186 whole entry): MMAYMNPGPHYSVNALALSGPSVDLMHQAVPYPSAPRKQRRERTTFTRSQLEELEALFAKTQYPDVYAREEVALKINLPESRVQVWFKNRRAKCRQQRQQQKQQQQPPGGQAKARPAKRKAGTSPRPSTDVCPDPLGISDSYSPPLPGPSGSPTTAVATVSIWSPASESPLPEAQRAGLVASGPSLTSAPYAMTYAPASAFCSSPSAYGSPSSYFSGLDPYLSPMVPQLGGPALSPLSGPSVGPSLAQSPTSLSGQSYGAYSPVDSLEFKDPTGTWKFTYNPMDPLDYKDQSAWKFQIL

With GTCTAC, the binding signal in experiment [1] was 1 fold enrichment (6-mer frequency, TF over GST control); in experiment [2], 1.11 fold enrichment (6-mer frequency, TF over GST control).
In the case of ATGGTG, the binding signal in experiment [1] is 1.17 fold enrichment (6-mer frequency, TF over GST control); in experiment [3], 1.07 fold enrichment (6-mer frequency, TF over GST control); in experiment [2] it was 1.14 fold enrichment (6-mer frequency, TF over GST control).
In the case of GCTGCC, the binding signal was 1.2 fold enrichment (6-mer frequency, TF over GST control) in experiment [1]; 1.09 fold enrichment (6-mer frequency, TF over GST control) in experiment [2]; 1.04 fold enrichment (6-mer frequency, TF over GST control) in experiment [4].
As to GTCTTG, the binding signal was 1.02 fold enrichment (6-mer frequency, TF over GST control) in experiment [1]; 1.05 fold enrichment (6-mer frequency, TF over GST control) in experiment [2]; 1.19 fold enrichment (6-mer frequency, TF over GST control) in experiment [4].
Consider TGGACC, for which the binding signal was 1.03 fold enrichment (6-mer frequency, TF over GST control) in experiment [1]; 1.19 fold enrichment (6-mer frequency, TF over GST control) in experiment [3]; 1.05 fold enrichment (6-mer frequency, TF over GST control) in experiment [2]; 1.03 fold enrichment (6-mer frequency, TF over GST control) in experiment [4].
AAGGGT: the binding signal is 1.15 fold enrichment (6-mer frequency, TF over GST control) in experiment [1] and 1.1 fold enrichment (6-mer frequency, TF over GST control) in experiment [4].
For CGCTAT, the binding signal was 1.07 fold enrichment (6-mer frequency, TF over GST control) in experiment [1]; 1.15 fold enrichment (6-mer frequency, TF over GST control) in experiment [5]; 1.01 fold enrichment (6-mer frequency, TF over GST control) in experiment [3]; 1.1 fold enrichment (6-mer frequency, TF over GST control) in experiment [2]; 1.25 fold enrichment (6-mer frequency, TF over GST control) in experiment [4].
Regarding TAACCG, the binding signal in experiment [5] was 1.2 fold enrichment (6-mer frequency, TF over GST control); in experiment [3] it was 1.04 fold enrichment (6-mer frequency, TF over GST control); in experiment [6], 1.1 fold enrichment (6-mer frequency, TF over GST control); in experiment [2], 1.1 fold enrichment (6-mer frequency, TF over GST control); in experiment [4] it was 1.02 fold enrichment (6-mer frequency, TF over GST control).
For the sequence GGAAGA, the binding signal in experiment [5] was 1.09 fold enrichment (6-mer frequency, TF over GST control); in experiment [3], 1.19 fold enrichment (6-mer frequency, TF over GST control); in experiment [4], 1.13 fold enrichment (6-mer frequency, TF over GST control).
Take CAGCTA: the binding signal in experiment [1] is 1.16 fold enrichment (6-mer frequency, TF over GST control); in experiment [3] it was 1.1 fold enrichment (6-mer frequency, TF over GST control); in experiment [6], 1.05 fold enrichment (6-mer frequency, TF over GST control); in experiment [4], 1.13 fold enrichment (6-mer frequency, TF over GST control).
In the case of AGCTGT, the binding signal in experiment [1] was 1.04 fold enrichment (6-mer frequency, TF over GST control); in experiment [5], 1.07 fold enrichment (6-mer frequency, TF over GST control); in experiment [6], 1.02 fold enrichment (6-mer frequency, TF over GST control).
For ATAAGG, the binding signal in experiment [5] was 1.02 fold enrichment (6-mer frequency, TF over GST control); in experiment [3] it was 1.1 fold enrichment (6-mer frequency, TF over GST control); in experiment [6], 1.28 fold enrichment (6-mer frequency, TF over GST control); in experiment [2], 1.05 fold enrichment (6-mer frequency, TF over GST control).
As to GTGTCC, the binding signal in experiment [5] is 1.19 fold enrichment (6-mer frequency, TF over GST control); in experiment [3], 1.22 fold enrichment (6-mer frequency, TF over GST control); in experiment [2], 1.34 fold enrichment (6-mer frequency, TF over GST control); in experiment [4], 1.22 fold enrichment (6-mer frequency, TF over GST control).
As to TGCGGC, the binding signal is 1.33 fold enrichment (6-mer frequency, TF over GST control) in experiment [3] and 1.07 fold enrichment (6-mer frequency, TF over GST control) in experiment [4].
Take GGTCCT: the binding signal in experiment [1] is 1.05 fold enrichment (6-mer frequency, TF over GST control); in experiment [5] it was 1.13 fold enrichment (6-mer frequency, TF over GST control); in experiment [2], 1.1 fold enrichment (6-mer frequency, TF over GST control); in experiment [4], 1.09 fold enrichment (6-mer frequency, TF over GST control).
As to AGGAAC, the binding signal in experiment [5] was 1.15 fold enrichment (6-mer frequency, TF over GST control); in experiment [3], 1.04 fold enrichment (6-mer frequency, TF over GST control); in experiment [2], 1.05 fold enrichment (6-mer frequency, TF over GST control).
With GGCCCC, the binding signal in experiment [1] was 1.02 fold enrichment (6-mer frequency, TF over GST control); in experiment [5], 1.13 fold enrichment (6-mer frequency, TF over GST control); in experiment [3] it was 1.02 fold enrichment (6-mer frequency, TF over GST control); in experiment [2] it was 1.05 fold enrichment (6-mer frequency, TF over GST control).
Consider GCCGCC, for which the binding signal is 1.08 fold enrichment (6-mer frequency, TF over GST control) in experiment [3] and 1.03 fold enrichment (6-mer frequency, TF over GST control) in experiment [4].
CTGCGG: the binding signal was 1.25 fold enrichment (6-mer frequency, TF over GST control) in experiment [5]; 1.2 fold enrichment (6-mer frequency, TF over GST control) in experiment [3]; 1.18 fold enrichment (6-mer frequency, TF over GST control) in experiment [4].
With CGTCGC, the binding signal in experiment [5] was 1.2 fold enrichment (6-mer frequency, TF over GST control); in experiment [3], 1.1 fold enrichment (6-mer frequency, TF over GST control); in experiment [2] it was 1.24 fold enrichment (6-mer frequency, TF over GST control); in experiment [4] it was 1.23 fold enrichment (6-mer frequency, TF over GST control).
As for AACTGA, the binding signal is 1.07 fold enrichment (6-mer frequency, TF over GST control) in experiment [5]; 1.12 fold enrichment (6-mer frequency, TF over GST control) in experiment [3]; 1.05 fold enrichment (6-mer frequency, TF over GST control) in experiment [4].
In the case of AGTATG, the binding signal in experiment [3] was 1.08 fold enrichment (6-mer frequency, TF over GST control); in experiment [4], 1.12 fold enrichment (6-mer frequency, TF over GST control).
In the case of TACGGT, the binding signal is 1.02 fold enrichment (6-mer frequency, TF over GST control) in experiment [1]; 1.07 fold enrichment (6-mer frequency, TF over GST control) in experiment [5]; 1.11 fold enrichment (6-mer frequency, TF over GST control) in experiment [3]; 1.03 fold enrichment (6-mer frequency, TF over GST control) in experiment [6]; 1.1 fold enrichment (6-mer frequency, TF over GST control) in experiment [2]; 1.08 fold enrichment (6-mer frequency, TF over GST control) in experiment [4].
In the case of GCTGCG, the binding signal in experiment [3] is 1.03 fold enrichment (6-mer frequency, TF over GST control); in experiment [2] it was 1.02 fold enrichment (6-mer frequency, TF over GST control); in experiment [4] it was 1.19 fold enrichment (6-mer frequency, TF over GST control).
As for GAAGTC, the binding signal in experiment [5] was 1.08 fold enrichment (6-mer frequency, TF over GST control); in experiment [3], 1.1 fold enrichment (6-mer frequency, TF over GST control); in experiment [2] it was 1.06 fold enrichment (6-mer frequency, TF over GST control); in experiment [4], 1.1 fold enrichment (6-mer frequency, TF over GST control).
On to CGATGT, for which the binding signal was 1.07 fold enrichment (6-mer frequency, TF over GST control) in experiment [5]; 1.11 fold enrichment (6-mer frequency, TF over GST control) in experiment [3]; 1.12 fold enrichment (6-mer frequency, TF over GST control) in experiment [2]; 1.14 fold enrichment (6-mer frequency, TF over GST control) in experiment [4].
For CCCCGT, the binding signal in experiment [5] was 1.1 fold enrichment (6-mer frequency, TF over GST control); in experiment [3], 1.26 fold enrichment (6-mer frequency, TF over GST control); in experiment [2] it was 1 fold enrichment (6-mer frequency, TF over GST control).
CGCTGG: the binding signal is 1.01 fold enrichment (6-mer frequency, TF over GST control) in experiment [1]; 1.03 fold enrichment (6-mer frequency, TF over GST control) in experiment [5]; 1.02 fold enrichment (6-mer frequency, TF over GST control) in experiment [4].
Consider GTTACG, for which the binding signal is 1.03 fold enrichment (6-mer frequency, TF over GST control) in experiment [1]; 1.22 fold enrichment (6-mer frequency, TF over GST control) in experiment [5]; 1.04 fold enrichment (6-mer frequency, TF over GST control) in experiment [2]; 1.02 fold enrichment (6-mer frequency, TF over GST control) in experiment [4].
With CGGAAC, the binding signal in experiment [5] was 1.14 fold enrichment (6-mer frequency, TF over GST control); in experiment [3], 1.11 fold enrichment (6-mer frequency, TF over GST control); in experiment [2], 1.32 fold enrichment (6-mer frequency, TF over GST control).

For the origin of these results see paper PMC7862700, “An all-to-all approach to the identification of sequence-specific readers for epigenetic DNA modifications on cytosine”.
